Experimental data: PubChem BioAssay
For some of these results: Measured potencies and affinities stand elsewhere. This is one part of the list. Activity calls are given as the source filed them.

Legend:
[1] = target: Inward rectifier potassium channel 2 (Mus musculus) (UniProt P35561); assay: mouse Kir2.1 channel blockers, retest, confirmation, cell-based, FluxOR thallium flux, duplicate (AID 2032;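 active means Primary-screen hit whose thallium flux fell at least 3 control SD below untreated wells in both duplicates, with normal baseline fluorescence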); conditions: Kir2.1-expressing cells, FluxOR thallium flux fluorescence, at 10 µM; stronger effect = lower value
Sequence of Inward rectifier potassium channel 2 (Mus musculus) (P35561 whole entry, looked up): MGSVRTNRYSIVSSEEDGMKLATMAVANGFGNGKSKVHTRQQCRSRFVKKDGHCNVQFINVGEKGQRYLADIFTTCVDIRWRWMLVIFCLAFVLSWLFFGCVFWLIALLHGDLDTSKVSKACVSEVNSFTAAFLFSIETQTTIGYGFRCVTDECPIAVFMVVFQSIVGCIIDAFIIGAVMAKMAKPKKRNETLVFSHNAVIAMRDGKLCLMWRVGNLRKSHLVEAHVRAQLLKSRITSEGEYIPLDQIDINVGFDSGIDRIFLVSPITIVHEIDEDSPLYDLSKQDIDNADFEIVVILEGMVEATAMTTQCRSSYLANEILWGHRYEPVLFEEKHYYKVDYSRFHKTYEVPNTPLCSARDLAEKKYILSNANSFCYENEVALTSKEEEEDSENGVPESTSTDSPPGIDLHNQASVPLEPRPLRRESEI

[2] = nonspecific thallium flux effects in parental HEK293 cells, confirmation, counter-screen for Kir2.1 inhibitor project, cell-based, FluxOR thallium flux, duplicate, single concentration (AID 2105); conditions: FluxOR thallium flux fluorescence, at 10 µM; 0% = unstimulated blank wells
[3] = target: Voltage-gated inwardly rectifying potassium channel KCNH2 (Homo sapiens) (UniProt Q12809); assay: hERG channel inhibition, counter-screen for Kir2.1 inhibitor project, cell-based, thallium flux (AID 2236; call rule not given here;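 further: host cells are CHO cells stably expressing hERG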); conditions: hERG-expressing cells, at 10 µM; stronger effect = higher value
Sequence of Voltage-gated inwardly rectifying potassium channel KCNH2 (Homo sapiens) (Q12809 whole entry, looked up): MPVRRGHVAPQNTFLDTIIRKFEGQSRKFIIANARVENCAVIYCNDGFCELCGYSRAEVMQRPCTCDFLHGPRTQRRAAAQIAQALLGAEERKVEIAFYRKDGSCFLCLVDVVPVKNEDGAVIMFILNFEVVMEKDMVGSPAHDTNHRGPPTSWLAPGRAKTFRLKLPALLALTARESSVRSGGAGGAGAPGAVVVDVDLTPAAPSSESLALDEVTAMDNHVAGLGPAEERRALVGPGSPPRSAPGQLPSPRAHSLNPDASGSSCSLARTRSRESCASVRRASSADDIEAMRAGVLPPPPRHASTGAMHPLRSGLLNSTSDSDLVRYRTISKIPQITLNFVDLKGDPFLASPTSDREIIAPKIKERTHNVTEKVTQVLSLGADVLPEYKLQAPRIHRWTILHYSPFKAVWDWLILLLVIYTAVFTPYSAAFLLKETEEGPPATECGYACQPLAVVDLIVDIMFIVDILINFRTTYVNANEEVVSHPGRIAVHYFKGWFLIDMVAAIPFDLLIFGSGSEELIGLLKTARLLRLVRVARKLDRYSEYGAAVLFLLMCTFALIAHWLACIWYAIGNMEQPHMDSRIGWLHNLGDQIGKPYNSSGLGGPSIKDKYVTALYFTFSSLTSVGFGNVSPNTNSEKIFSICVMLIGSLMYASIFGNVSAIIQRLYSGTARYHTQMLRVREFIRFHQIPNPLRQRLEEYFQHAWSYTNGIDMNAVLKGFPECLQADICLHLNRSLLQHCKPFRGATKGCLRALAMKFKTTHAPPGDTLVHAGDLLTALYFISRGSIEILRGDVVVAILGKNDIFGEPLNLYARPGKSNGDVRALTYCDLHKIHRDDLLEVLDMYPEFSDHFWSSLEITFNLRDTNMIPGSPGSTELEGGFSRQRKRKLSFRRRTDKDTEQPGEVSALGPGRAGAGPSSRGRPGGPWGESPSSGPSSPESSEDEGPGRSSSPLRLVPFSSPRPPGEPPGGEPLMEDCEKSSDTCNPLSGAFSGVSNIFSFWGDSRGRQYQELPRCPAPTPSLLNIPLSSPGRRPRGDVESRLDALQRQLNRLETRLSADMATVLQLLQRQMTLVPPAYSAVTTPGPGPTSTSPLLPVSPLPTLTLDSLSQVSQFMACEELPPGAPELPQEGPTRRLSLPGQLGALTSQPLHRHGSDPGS

[4] = target: Potassium channel subfamily K member 9 (Homo sapiens) (UniProt Q9NPC2); assay: KCNK9 channel inhibition, selectivity assay for Kir2.1 inhibitor project, cell-based (AID 2329; call rule not given here); conditions: KCNK9-expressing cells, ion flux inhibition, at 10 µM; stronger effect = higher value
[5] = target: Inward rectifier potassium channel 2 (Mus musculus) (UniProt P35561); assay: mouse Kir2.1 channel blockers, Kir2.1 inhibitor project, cell-based, secondary, automated electrophysiology (AID 463252; call rule not given here); conditions: Kir2.1 cells, automated patch-clamp current inhibition, at 25 µM; stronger effect = higher value
[6] = nonspecific thallium flux increase in parental CHO-K1, confirmation, counter-screen for KCNQ2 potentiator project, cell-based, FluxOR thallium flux, duplicate (AID 2282;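 active means signal rise of at least 3 SD above the untreated control mean, in both duplicate wells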;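 further: counter screen of KCNQ2 potentiator hits so any rise reflects channel-independent effects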); conditions: parental CHO-K1 cells, FluxOR thallium flux fluorescence; at 10 µM; stronger effect = higher value; zero = vehicle mean+3SD, 100% = vehicle-minus-blank window
[7] = target: Potassium voltage-gated channel subfamily KQT member 1 (Homo sapiens) (UniProt P51787); assay: human KCNQ1 channel potentiation off-target, confirmation, selectivity assay for KCNQ2 potentiator project, cell-based, CHO, FluxOR thallium flux (AID 2283;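 active means fluorescence ratio rise of at least 3 SD of vehicle wells above their mean, in both replicate wells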;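 further: 0% = vehicle mean plus 3 SD and 100% = vehicle minus unstimulated blank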); conditions: CHO KCNQ1 stable, FluxOR thallium flux fluorescence; at 10 µM; stronger effect = higher value; beyond 3SD, as % of vehicle-control signal
Sequence of Potassium voltage-gated channel subfamily KQT member 1 (Homo sapiens) (P51787 whole entry, looked up): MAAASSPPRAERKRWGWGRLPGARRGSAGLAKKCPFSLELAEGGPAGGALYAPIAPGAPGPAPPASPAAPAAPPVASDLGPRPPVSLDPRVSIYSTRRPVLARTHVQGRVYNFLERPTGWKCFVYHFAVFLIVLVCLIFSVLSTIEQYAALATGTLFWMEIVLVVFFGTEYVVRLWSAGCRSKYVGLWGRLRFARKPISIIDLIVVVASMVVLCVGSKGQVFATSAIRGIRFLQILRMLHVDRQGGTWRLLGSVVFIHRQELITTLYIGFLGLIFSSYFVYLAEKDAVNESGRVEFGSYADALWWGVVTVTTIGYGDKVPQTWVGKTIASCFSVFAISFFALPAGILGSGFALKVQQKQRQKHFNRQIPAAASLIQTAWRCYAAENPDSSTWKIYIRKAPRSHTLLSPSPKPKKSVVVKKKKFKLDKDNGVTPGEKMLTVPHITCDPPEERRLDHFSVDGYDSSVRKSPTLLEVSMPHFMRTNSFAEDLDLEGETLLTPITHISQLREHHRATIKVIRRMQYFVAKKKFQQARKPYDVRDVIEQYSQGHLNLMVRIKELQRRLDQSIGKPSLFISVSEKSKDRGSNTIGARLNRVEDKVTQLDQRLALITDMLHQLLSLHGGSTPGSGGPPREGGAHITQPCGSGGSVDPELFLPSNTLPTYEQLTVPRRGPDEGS

[8] = target: Potassium voltage-gated channel subfamily KQT member 2 (Rattus norvegicus) (UniProt O88943); assay: rat KCNQ2 channel potentiators, confirmation, cell-based, CHO, FluxOR thallium flux, duplicate (AID 2287;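 active means fluorescence ratio rising 3 SD or more over the vehicle control mean in both replicates, plus primary screen hit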;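 further: peak minus minimum thallium fluorescence divided by baseline after K/Tl stimulus; 0% = vehicle mean plus 3 SD and 100% = vehicle minus unstimulated blank difference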); conditions: CHO-KCNQ2 cells, FluxOR thallium flux fluorescence; at 10 µM; stronger effect = higher value
[9] = target: Inward rectifier potassium channel 2 (Mus musculus) (UniProt P35561); assay: PubChem AID 2345; conditions: HEK293 Kir2.1, FluxOR thallium flux fluorescence; at 10 µM; stronger effect = higher value;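 further: 0% = vehicle mean plus 3 SD and 100% = vehicle minus no-stimulus blank window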
[10] = target: Potassium voltage-gated channel subfamily KQT member 2 (Rattus norvegicus) (UniProt O88943); assay: potentiators of retigabine-insensitive KCNQ2 W236L, mechanism study for KCNQ2 potentiator project, cell-based, rat KCNQ2 W236L, CHO, automated patch clamp (AID 2558;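 active means current increase at least 3 SD of the untreated controls above them in both duplicate recordings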); conditions: at 25 µM; outcome: automated patch clamp current
[11] = test system: TRPC4 beta (transient receptor potential cation channel C4), mouse; assay: activators of mouse TRPC4 channel, confirmation, cell-based, Fluo4 calcium, HEK293 TRPC4beta/mu-opioid, duplicates, 10 µM (AID 2426;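 active means fluorescence ratio normalized to control raised more than 50% in primary screen plus both repeat runs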); conditions: Fluo4 calcium fluorescence, at 10 µM; stronger effect = higher value
[12] = test system: transient receptor potential cation channel C4 beta (TRPC4), mouse; assay: activators of mouse TRPC4 channel, confirmation, cell-based, second round, Fluo4, HEK293 TRPC4beta/mu-opioid, 1 µM (AID 2461;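 active means primary screen active and over 50% activation in each of two duplicate runs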); conditions: Fluo4 calcium fluorescence, at 1 µM; stronger effect = higher value
[13] = test system: TRPC4 (transient receptor potential cation channel C4 beta), mouse; assay: positive allosteric modulators of mouse TRPC4, confirmation, cell-based, second round, Fluo-4, HEK293 TRPC4beta/mu-opioid, 1 µM (AID 2554;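 active means primary screen hit whose fluorescence ratio, in both repeats, exceeds the weak agonist control mean by 3 SD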); conditions: DAMGO EC20, Fluo-4 calcium flux, at 1 µM; stronger effect = higher value
[14] = test system: TRPC4 beta (transient receptor potential cation channel C4), mouse; assay: positive allosteric modulators of mouse TRPC4, confirmation, cell-based, Fluo-4, HEK293 TRPC4beta/mu-opioid (AID 2555;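 active means primary screen hit whose calcium fluorescence ratio, in both repeats, exceeds the weak agonist control mean by 3 SD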); conditions: DAMGO EC20, Fluo-4 calcium flux, at 10 µM; stronger effect = higher value
[15] = target: Short transient receptor potential channel 4 (Mus musculus) (UniProt Q9QUQ5); assay: inhibitors of mouse TRPC4 channel, confirmation, cell-based, Fluo4, HEK293 TRPC4beta/mu-opioid (AID 2636;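 active means calcium signal cut by more than 3 SD below the full-agonist control yet still positive, in both repeats and the earlier primary screen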); conditions: DAMGO, Fluo4 calcium flux, at 10 µM; stronger effect = higher value
Sequence of Short transient receptor potential channel 4 (Mus musculus) (Q9QUQ5 whole entry, looked up): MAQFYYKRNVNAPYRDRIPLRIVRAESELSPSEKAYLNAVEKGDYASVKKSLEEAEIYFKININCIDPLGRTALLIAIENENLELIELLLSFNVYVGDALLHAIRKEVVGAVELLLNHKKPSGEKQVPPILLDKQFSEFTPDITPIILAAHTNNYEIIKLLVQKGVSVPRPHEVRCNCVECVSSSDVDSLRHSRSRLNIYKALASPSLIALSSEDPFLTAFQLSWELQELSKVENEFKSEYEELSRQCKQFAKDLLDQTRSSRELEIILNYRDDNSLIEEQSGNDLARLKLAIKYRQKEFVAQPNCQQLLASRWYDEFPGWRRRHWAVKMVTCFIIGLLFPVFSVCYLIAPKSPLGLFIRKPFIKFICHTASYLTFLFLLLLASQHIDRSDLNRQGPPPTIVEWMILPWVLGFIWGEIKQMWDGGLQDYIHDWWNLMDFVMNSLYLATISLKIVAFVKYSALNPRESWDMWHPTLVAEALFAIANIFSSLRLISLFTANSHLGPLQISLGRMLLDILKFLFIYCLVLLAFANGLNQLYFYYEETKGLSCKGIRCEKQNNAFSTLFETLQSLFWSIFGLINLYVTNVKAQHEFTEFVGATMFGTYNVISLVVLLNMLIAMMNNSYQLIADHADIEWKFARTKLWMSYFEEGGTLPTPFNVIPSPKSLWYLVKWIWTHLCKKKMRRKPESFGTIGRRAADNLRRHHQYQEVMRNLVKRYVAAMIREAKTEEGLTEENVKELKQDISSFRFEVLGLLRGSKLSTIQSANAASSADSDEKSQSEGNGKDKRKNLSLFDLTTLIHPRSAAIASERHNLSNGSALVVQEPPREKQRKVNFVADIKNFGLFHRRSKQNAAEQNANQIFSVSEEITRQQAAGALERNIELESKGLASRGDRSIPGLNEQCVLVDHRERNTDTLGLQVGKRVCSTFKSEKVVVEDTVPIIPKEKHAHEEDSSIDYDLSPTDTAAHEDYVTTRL

[16] = target: Short transient receptor potential channel 4 (Mus musculus) (UniProt Q9QUQ5); assay: inhibitors of mouse TRPC4 channel, confirmation, cell-based, second round, Fluo4, HEK293 TRPC4beta/mu-opioid, 1 µM (AID 2637;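 active means calcium signal ratio cut to more than 3 SD under the fully stimulated control mean yet still positive, in both repeats and the primary screen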); conditions: Fluo4 calcium flux, DAMGO, at 1 µM; stronger effect = higher value
[17] = target: Short transient receptor potential channel 4 (Mus musculus) (UniProt Q9QUQ5); assay: mouse TRPC4 channel activators, dose response, cell-based, HEK293 TRPC4/mu-opioid, Fluo-4 calcium (AID 434937;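 active means primary screen activator hit with a dose response curve and TRPC4 channel activation at any tested dose; inactive means no activation, no dose response, or not a primary hit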)
[18] = target: Short transient receptor potential channel 4 (Mus musculus) (UniProt Q9QUQ5); assay: TRPC4 positive allosteric modulators, dose response, cell-based, HEK293 TRPC4/mu-opioid, Fluo-4 calcium, EC20 DAMGO (AID 434941;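 active means earlier screen potentiator hit that boosts the TRPC4 ion channel at some dose, with a dose response; inactive means no potentiation, no dose response, or not a prior hit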;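 further: calcium entry triggered by an EC20 dose of DAMGO at the co-expressed mu-opioid receptor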)
[19] = target: Short transient receptor potential channel 4 (Mus musculus) (UniProt Q9QUQ5); assay: mouse TRPC4 channel inhibitors, dose response, cell-based, HEK293 TRPC4/mu-opioid, Fluo-4 calcium (AID 434942;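 active means primary screen inhibitor hit that blocks the TRPC4 channel at some tested dose, yielding a dose curve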)
[20] = target: Short transient receptor potential channel 6 (Mus musculus) (UniProt Q61143); assay: inhibition of mouse TRPC6 channel, confirmation, selectivity assay for TRPC4 inhibitor project, cell-based, HEK293, membrane potential dye, duplicate (AID 434948;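 active means active in primary screen and both duplicates, each dropping signal beyond three positive-control SD with fluorescence still positive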); conditions: HEK293 TRPC6, membrane potential dye fluorescence, at 10 µM, stimulated with maximal-effect acetylcholine; stronger effect = higher value
Sequence of Short transient receptor potential channel 6 (Mus musculus) (Q61143 whole entry, looked up): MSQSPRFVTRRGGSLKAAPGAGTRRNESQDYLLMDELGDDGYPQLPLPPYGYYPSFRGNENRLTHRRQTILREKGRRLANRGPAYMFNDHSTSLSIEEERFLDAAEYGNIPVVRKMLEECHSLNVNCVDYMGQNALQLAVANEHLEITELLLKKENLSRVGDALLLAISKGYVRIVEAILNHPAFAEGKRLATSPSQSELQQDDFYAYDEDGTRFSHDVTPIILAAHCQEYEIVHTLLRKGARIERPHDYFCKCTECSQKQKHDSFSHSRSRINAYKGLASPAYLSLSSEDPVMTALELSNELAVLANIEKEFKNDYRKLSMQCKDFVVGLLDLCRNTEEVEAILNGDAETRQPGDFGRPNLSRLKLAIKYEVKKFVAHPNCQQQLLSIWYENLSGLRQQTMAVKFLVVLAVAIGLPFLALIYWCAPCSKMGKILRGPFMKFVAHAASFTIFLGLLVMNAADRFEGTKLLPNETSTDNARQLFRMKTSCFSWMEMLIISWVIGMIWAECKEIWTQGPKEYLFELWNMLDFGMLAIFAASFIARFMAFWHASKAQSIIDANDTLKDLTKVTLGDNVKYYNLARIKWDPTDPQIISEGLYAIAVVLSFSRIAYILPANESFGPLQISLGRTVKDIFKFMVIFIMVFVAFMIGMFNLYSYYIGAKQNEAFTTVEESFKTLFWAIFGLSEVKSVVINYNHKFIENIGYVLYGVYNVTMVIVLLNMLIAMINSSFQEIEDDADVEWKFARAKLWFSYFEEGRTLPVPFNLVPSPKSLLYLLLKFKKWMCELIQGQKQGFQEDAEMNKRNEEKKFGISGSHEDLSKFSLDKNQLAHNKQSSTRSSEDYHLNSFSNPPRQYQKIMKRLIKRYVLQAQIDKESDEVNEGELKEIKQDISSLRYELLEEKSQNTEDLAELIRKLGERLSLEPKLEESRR

[21] = target: Short transient receptor potential channel 6 (Mus musculus) (UniProt Q61143); assay: activation of mouse TRPC6 channel, confirmation, selectivity assay for TRPC4 activator project, cell-based, HEK293, membrane potential dye, duplicate (AID 434950;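 active means membrane potential signal rise above negative control mean plus 3 SD in both duplicates, also active in the earlier TRPC4 screen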); conditions: HEK293 TRPC6, membrane potential fluorescence, at 10 µM; stronger effect = higher value
[22] = target: Short transient receptor potential channel 6 (Mus musculus) (UniProt Q61143); assay: TRPC6 potentiation by TRPC4 potentiator hits, confirmation, selectivity assay for TRPC4 potentiator project, HEK293 cells, membrane potential dye, duplicate (AID 434952;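 active means compound raising the membrane signal above positive-control mean plus 3 SD in both repeats, and a primary screen hit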); conditions: HEK293 TRPC6, membrane potential dye fluorescence, at 10 µM, maximal acetylcholine added after compound; stronger effect = higher value
[23] = target: Short transient receptor potential channel 4 (Mus musculus) (UniProt Q9QUQ5); assay: calcium flux activators in TRPC4/5HT1a cells, counter-screen for TRPC4 activator project, cell-based, second counter screen, HEK293 TRPC4/5HT1a, Fluo-4 (AID 434977;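 active means calcium signal rise above buffer-control mean plus 5 SD in both duplicates, and also a hit in the primary screen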); conditions: Fluo-4 calcium flux, at 10 µM; stronger effect = higher value
[24] = calcium flux inhibitors in TRPC4/5HT1a cells, confirmation, counter-screen for TRPC4 inhibitor project, cell-based, second counter screen, HEK293 TRPC4/5HT1a, Fluo-4 (AID 434978;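 active means primary screen active whose calcium signal fell more than 3 SD beyond the full-serotonin control mean in both duplicate plates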;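 further: serotonin given first at submaximal then at maximal dose after compound preincubation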); conditions: Fluo-4 calcium flux, at 10 µM, serotonin added to trigger calcium flux; stronger effect = higher value
[25] = test system: TRPC4 (mouse), co-expressed with 5HT1a in HEK293; assay: calcium flux potentiators in TRPC4/5HT1a cells, confirmation, counter-screen for TRPC4 potentiator project, cell-based, second counter screen, HEK293 TRPC4/5HT1a, Fluo-4 (AID 434979;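 active means signal rise over 3 SD above mean of control wells given weak agonist, in both repeats and first screen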); conditions: Fluo-4 calcium flux, at 10 µM, serotonin added at its EC20 dose; stronger effect = higher value
[26] = calcium flux activation in mu-opioid HEK293 cells, confirmation, counter-screen for TRPC4 activator project, cell-based, HEK293 mu-opioid receptor line (AID 449723;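 active means hit in primary screen, with calcium signal over 5 SD above buffer well mean in both duplicates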;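 further: counter screen cells carry the mu-opioid receptor alone and lack TRPC4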); conditions: Fluo-4 calcium fluorescence, at 10 µM; stronger effect = higher value
[27] = calcium flux enhancement in mu-opioid HEK293 cells, confirmation, counter-screen for TRPC4 allosteric potentiator project, cell-based, HEK293 mu-opioid receptor line (AID 449724;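 active means calcium signal rise more than 3 SD above the low-dose agonist control mean, in both duplicate plates and the primary screen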); conditions: Fluo-4 calcium flux, at 10 µM, compound added before EC20 DAMGO stimulus; stronger effect = higher value

O=C(CCCN1CCc2[nH]c3ccc(F)cc3c2C1)c1ccc(F)cc1
active: Tl flux remaining, % of negative control (stronger effect = lower value) [1] 46% | inhibition [3] 69% | inhibition [5] 5.5%
inactive: outcome [2] | outcome [4]

Cc1ccc(-n2nc3c(c2NC(=O)CCC2CCCCC2)CS(=O)C3)cc1 (stereo not drawn)
inactive: outcome [1] | outcome [2] | activity over 3SD threshold [9] -35.2% | outcome [10]
active: activity increase over 3SD of controls [6] 7.4% | activation over 3SD threshold [7] 30.1% | potentiation, less the hit threshold [8] 27.6%

S=C(Nc1ccc(Br)cc1)NC1CCN(Cc2ccccc2)CC1
inactive: outcome [2] | outcome [4]
active: Tl flux remaining, % of negative control (stronger effect = lower value) [1] 48% | inhibition [3] 49% | inhibition [5] 4.2%

COc1ccc(-c2n[nH]c(C)c2-c2ccccc2OC)c(O)c1
active: activity increase over 3SD of controls [6] 28.7% | activation over 3SD threshold [7] 56.3%
inactive: outcome [1] | outcome [2] | potentiation, less the hit threshold [8] -12.6% | activity over 3SD threshold [9] -44.6% | outcome [11] | outcome [12] | outcome [13] | outcome [14] | outcome [15] | outcome [16] | outcome [17] | outcome [18] | outcome [19] | outcome [20] | outcome [21] | outcome [22] | outcome [23] | outcome [24] | outcome [25] | outcome [26] | outcome [27]

Cc1cc2cc3c(cc2nc1SCC(=O)Nc1c(C)cccc1C)CCC3
inactive: outcome [1] | outcome [2] | potentiation, less the hit threshold [8] -22.8% | activity over 3SD threshold [9] -19.1%
active: activity increase over 3SD of controls [6] 20.3% | activation over 3SD threshold [7] 6.2%

CC(C)Cc1nnc(NC(=O)CCc2ccccc2)s1
active: activity increase over 3SD of controls [6] 45%
inactive: outcome [1] | outcome [2] | activation over 3SD threshold [7] -19.5% | potentiation, less the hit threshold [8] -14.9% | activity over 3SD threshold [9] -23.2%

CC1(c2ccccc2Cl)NC(=O)N(CC(=O)NC(=O)NCc2ccco2)C1=O (stereo not drawn)
active: activity increase over 3SD of controls [6] 15.2%
inactive: outcome [1] | outcome [2] | activation over 3SD threshold [7] -28.7% | potentiation, less the hit threshold [8] -11.8% | activity over 3SD threshold [9] -15.3%

CCc1ccccc1NC(=O)[C@@H]1CCC(=O)N1C1OC(=O)c2c1ccc(OC)c2OC (stereo partly drawn)
active: activity increase over 3SD of controls [6] 82.8% | activation over 3SD threshold [7] 55%
inactive: outcome [1] | outcome [2] | potentiation, less the hit threshold [8] -19.6% | activity over 3SD threshold [9] -22%

CCCCNC(=O)Nc1c(C)cc(SC#N)cc1C
inactive: outcome [1] | outcome [2] | activity over 3SD threshold [9] -33.2% | outcome [10]
active: activity increase over 3SD of controls [6] 5.5% | activation over 3SD threshold [7] 75.2% | potentiation, less the hit threshold [8] 19.5%

CC(C)(c1ccccc1)c1ccc(OCCN)cc1
inactive: outcome [2] | outcome [3] | outcome [4]
active: Tl flux remaining, % of negative control (stronger effect = lower value) [1] 30.5% | inhibition [5] 36.1%

C/C=C(/C)C(=O)OC1Cc2c(ccc3ccc(=O)oc23)OC1(C)C (stereo not drawn)
active: Tl flux remaining, % of negative control (stronger effect = lower value) [1] 63%
inactive: outcome [2] | outcome [3] | outcome [4] | outcome [5]

O=C(NNC1=C(C(=O)C(F)(F)F)CCC1)c1ccncc1
inactive: outcome [1] | outcome [2] | activity increase over 3SD of controls [6] -5.7% | activation over 3SD threshold [7] -11.4% | activity over 3SD threshold [9] -36.3% | outcome [10]
active: potentiation, less the hit threshold [8] 1.3%
